# High-throughput results as filed in PubChem BioAssay.
# nsP2pro primary – inhibitors of chikungunya virus nsP2 protease | Q8JUX6 | FRET peptide cleavage, nsP2pro, fluorescence 1 h | Potency, µM (doses to about 24.9 µM), inactives show at the highest dose activity change, negative = inhibition, usual class: inhibitors | 31,000 tested, 1.1% active; note: nearly all actives have a fitted effect of over 60% in size
#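 Purified recombinant nsP2pro (150 nM final) in 10 mM Tris-HCl pH 8.0 with 0.01% Tween 20 was preincubated 15 min at room temperature with compound (7 concentrations, up to 25 uM). FRET peptide 2 substrate (2.5 uM final) was then added; fluorescence was read after 1 h.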
# CHIKV nsP2 cell – secondary cell-based test for CHIKV nsP2 protease inhibitors. 450 tested, 10% active. cell-based CHIKV nsP2 protease reporter assay. shares compounds with nsP2pro primary. Potency, µM (top dose mostly 51.1 µM), for inactives: at the top dose activity change, negative = inhibition, most hits filed as inhibitors; note: nearly all actives have a fitted effect of over 70% in size
# NSP2 full ctr – inhibits full-length CHIKV NSP2 enzyme. shares compounds with nsP2pro primary. Full-length CHIKV NSP2 protease enzymatic counterscreen. Potency, µM (series often up to 50.7 µM), inactives show at the top dose activity change, negative = inhibition, hits mostly inhibitors. 410 tested, 39% active. AID 1964101; note: nearly all actives have a fitted effect of over 65% in size
# Furin counterscr – inhibits human furin in a CHIKV nsP2 protease selectivity counterscreen; 410 tested, 6% active; shares compounds with nsP2pro primary; Potency, µM (highest dose often 50.6 µM), without a hit: at the highest dose activity change, negative = inhibition, most hits filed as inhibitors; Recombinant human furin enzymatic counterscreen, fluorogenic substrate; AID 1964102
# Target sequence (P09958 whole entry, looked up): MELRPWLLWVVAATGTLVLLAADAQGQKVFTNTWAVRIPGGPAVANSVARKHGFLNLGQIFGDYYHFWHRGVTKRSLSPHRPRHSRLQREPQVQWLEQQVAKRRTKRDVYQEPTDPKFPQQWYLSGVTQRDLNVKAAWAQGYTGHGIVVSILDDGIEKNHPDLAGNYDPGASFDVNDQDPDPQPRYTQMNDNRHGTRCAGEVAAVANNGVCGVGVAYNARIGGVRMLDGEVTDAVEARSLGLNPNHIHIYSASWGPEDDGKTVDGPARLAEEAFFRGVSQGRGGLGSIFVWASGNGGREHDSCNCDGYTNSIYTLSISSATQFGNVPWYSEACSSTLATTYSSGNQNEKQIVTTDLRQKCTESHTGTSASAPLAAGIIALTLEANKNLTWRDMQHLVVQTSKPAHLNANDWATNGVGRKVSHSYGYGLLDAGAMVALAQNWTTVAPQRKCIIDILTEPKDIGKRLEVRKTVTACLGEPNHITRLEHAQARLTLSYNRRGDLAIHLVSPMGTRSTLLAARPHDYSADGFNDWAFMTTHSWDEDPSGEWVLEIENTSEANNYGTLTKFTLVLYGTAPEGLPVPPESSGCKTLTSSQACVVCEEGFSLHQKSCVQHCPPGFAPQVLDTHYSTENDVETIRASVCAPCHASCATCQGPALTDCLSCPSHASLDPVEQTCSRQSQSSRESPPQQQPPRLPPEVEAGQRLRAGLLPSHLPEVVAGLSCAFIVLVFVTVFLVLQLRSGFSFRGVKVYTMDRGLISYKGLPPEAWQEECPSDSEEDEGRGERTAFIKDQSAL
# nsP2 NS23 pep – nsP2pro inhibition on native NS2/3 peptide substrate; shares compounds with nsP2pro primary; Purified CHIKV nsP2 protease, endogenous NS2/3 peptide cleavage; Potency, µM (doses to about 51 µM), without a hit: at the top dose activity change, negative = inhibition, usual class: inhibitors; 410 tested, 34% active; AID 1964103; note: nearly all actives have a fitted effect of over 55% in size
# Papain cs – selectivity counter-screen for CHIKV nsP2 protease inhibitors: papain; Potency, µM (top dose mostly 51 µM), for the others: at the top dose activity change, negative = inhibition, usual class: inhibitors; purified papain protease activity, enzymatic inhibition; shares compounds with nsP2pro primary; AID 1964104; 410 tested, 5% active
# nsP2pro confirm – confirmation of CHIKV nsP2 protease inhibitors. shares compounds with nsP2pro primary. CHIKV nsP2 protease enzymatic activity, qHTS. Potency, µM (doses to about 25.5 µM), inactives show top-dose activity change, negative = inhibition, hits mostly inhibitors. 410 tested, 43% active; note: nearly all actives have a fitted effect of over 75% in size
# HCV NS3 4A cs – selectivity counter-screen for CHIKV nsP2 protease inhibitors: HCV NS3/4A; 410 tested, 20% active; HCV NS3/4A protease biochemical counterscreen; shares compounds with nsP2pro primary; AID 1964106; Potency, µM (titrated, usually from 50.9 µM), most hits filed as inhibitors; note: nearly all actives have a fitted effect of over 55% in size
# * = called active by the depositor; i = inactive; ? = inconclusive; [ ] = another dose, or the depositor's remark. This is one part of a sample in which hits are shown more often than they occur. Calls come from the whole dose curve. % is set by controls: 0 for no effect and ±100 for the full control effect; potency is the fitted concentration of half-maximal effect.
SMILES,nsP2pro primary,others
Cc1cc(C)nc(NC(=S)N2CCN(c3cccc4[nH]ccc34)CC2)c1,i,
CCCS(=O)(=O)Nc1ccc(=O)n2c1[C@@H]1C[C@@H](CN(C(=O)Nc3ccc(OC)cc3)C1)C2,?,CHIKV nsP2 cell=3%;NSP2 full ctr=?;Furin counterscr=-9%;nsP2 NS23 pep=?;Papain cs=-2%;nsP2pro confirm=?;HCV NS3 4A cs=?
O=C1COCC2(CN(c3ccc(C(F)(F)F)cn3)C2)CN1c1ccc(F)cc1,-11%[39.2 µM],
CC(=O)OC(C)(C)CCC(=O)[C@](C)(O)C1[C@H](O)C[C@@]2(C)C3CC=C4C(C[C@H](O)[C@@H](O)C4(C)C)[C@]3(C)C(=O)C[C@]12C (stereo partly specified),9%,
COCC1CN(Cc2ccc(Br)s2)CC12CCNCC2 (stereo unspecified),?,CHIKV nsP2 cell=?;NSP2 full ctr=?;Furin counterscr=-14%;nsP2 NS23 pep=?;Papain cs=-3%;nsP2pro confirm=?;HCV NS3 4A cs=?
O=C(c1cc(-c2ccco2)[nH]n1)N1CCSC(c2cc(F)ccc2F)CC1 (stereo unspecified),3.2µM*,CHIKV nsP2 cell=6%;NSP2 full ctr=5.8µM*;Furin counterscr=-9%;nsP2 NS23 pep=?;Papain cs=-19%;nsP2pro confirm=9µM*;HCV NS3 4A cs=16µM*
O=C(N[C@H]1CCS[C@H]2CCC[C@@H](C(=O)O)N2C1=O)[C@@H](S)Cc1ccccc1,-25%,
CCC[C@@H](C(=O)O)N1C(=O)[C@H]2C[C@@H]3CCCC[C@@H]3N2C(=O)[C@@H]1C,-16%,
Cc1cc(C(=O)NC2CC(C)(C)Cc3nc(N4CCOCC4)ncc32)nn1C (stereo unspecified),-2%,
C[N+](C)(C)CCOP(=O)([O-])OP(=O)(O)OC[C@H]1O[C@@H](n2ccc(N)nc2=O)[C@H](O)[C@@H]1O,-6%,
O=C([C@@H](Cc1ccc(O[S+](=O)([O-])c2cccnc2)cc1)N[S+](=O)([O-])c1cccc2cccnc12)N1CCN(c2ccccc2)CC1,4%,
Fc1ccc(NC(=S)Nc2nnc(-c3ccncc3)s2)cc1C(F)(F)F,i,
O=C(c1cn(Cc2cncn2Cc2ccc(Br)cc2)cc1-c1cccc2ccccc12)N1CCOCC1,98%,
CCC[C@@H](C(=O)O)N1C(=O)[C@@H]2C[C@@H]3CCCC[C@@H]3N2C(=O)[C@@H]1C,-16%,
CC(C)c1ccc(S(=O)(=O)c2cnc(SCC(=O)Nc3ccc4c(c3)OCCO4)[nH]c2=O)cc1,4µM*,CHIKV nsP2 cell=?;NSP2 full ctr=-14%;Furin counterscr=-8%;nsP2 NS23 pep=208%;Papain cs=?;nsP2pro confirm=65%;HCV NS3 4A cs=i
CNC(=O)c1cc(C2CC2)nc2onc(C3CCN(C(=O)C4CCCCC4)CC3)c12,i,
N#Cc1ccc(-c2ccc(CNc3ccc(N4CCCCC4)cc3)o2)cc1,3.5µM*,CHIKV nsP2 cell=?;NSP2 full ctr=-61%;Furin counterscr=-4%;nsP2 NS23 pep=?;Papain cs=-21%;nsP2pro confirm=?;HCV NS3 4A cs=1.8µM*
Cc1cccc(NC(=O)N[C@H]2CN(C)c3ccccc3C(c3ccccc3)=N2)c1,?,CHIKV nsP2 cell=40%;NSP2 full ctr=?;Furin counterscr=-9%;nsP2 NS23 pep=?;Papain cs=-10%;nsP2pro confirm=?;HCV NS3 4A cs=i
C=C1C(=O)O[C@@H]2[C@H]1[C@H](O)C[C@]1(C)[C@@H](O)CC=C(C)[C@@H]21,?,CHIKV nsP2 cell=?;NSP2 full ctr=-7%;Furin counterscr=2%;nsP2 NS23 pep=-11%;Papain cs=-11%;nsP2pro confirm=-17%;HCV NS3 4A cs=i
Cc1ccc(-c2ccccc2CN2CCN(C(=O)Nc3ccccc3)CC2)cc1Cl,-1%,
COc1cccc(C(=O)Nc2ccc3nc(N4CCC(C)CC4)cc(C)c3c2)c1,8%,
CCCN1C[C@@H](CO)[C@H](c2nc(CCOC)no2)C1,-1%,
CC(C)CNC(=O)c1ccc2nnc(C(C)(C)C)n2c1,-12%[39.2 µM],
Cc1ccc(OCCn2c(CCNC(=O)c3ccccc3Br)nc3ccccc32)cc1,-6%,
CS(=O)(=O)c1ccccc1N1CCN(c2nc3c(c(=O)[nH]2)CSCC3)CC1,-21%,
SMILES,nsP2pro primary,others
Clc1cc2c(NC3CCCC3)nnc(-c3ccncc3)c2cc1Cl,11%[10 µM],
Fc1ccc(-c2cccc(CN3CCOCC3)c2)c(Cl)c1,2%,
CCc1ccc(NCc2cc3cc4c(cc3n(CC(=O)Nc3ccc(Cl)cc3)c2=O)OCO4)cc1,?,CHIKV nsP2 cell=-1%
COC(=O)c1ccc(Cn2nnc3sc4c(c3c2=O)CCCC4)cc1,-22%,
Cc1nc(CSc2ncnc3ccc(-c4ccc5c(c4)OCO5)cc23)cs1,1%,
Cc1oc(-c2ccc(C(=O)NCCCOC(C)C)cc2)nc1CS(=O)(=O)c1ccccc1,-18%,
CCc1nc(NCCOC)ncc1C(=O)O,3%,
C=C1CC23CCC4[C@@](C)(CCC[C@@]4(C)C(=O)O)C2CCC1C3 (stereo partly specified),13%,
N#Cc1ccccc1CN1CCNc2nc(CNCc3ccccc3)n(Cc3ccccc3)c2C1=O,i,
CC(C)c1ccccc1-c1nc(NCc2ccc(-c3cccnc3)cc2)c2sccc2n1,1%,
COc1cc(Nc2nc(-c3ccncc3)nc3ccccc23)ccc1N1CCN(C)CC1,-3%,
O=C(Nc1ncc([S+](=O)([O-])N2CCOCC2)s1)c1cccc(Br)c1,i,
COc1ccc(-n2nc(C)c([C@@H]3C=C[C@@H](NC(=S)NCC(C)C)C3)c2C)cc1,44%[39.2 µM],
O=C(O)c1ccnc2cc(C(OCCN3CCC(F)(F)CC3)c3ccccc3Cl)[nH]c12 (stereo unspecified),7%,
CCOC(=O)c1c(NC(=O)c2nc(SCC)ncc2Cl)sc(C(C)=O)c1C,-5%,
Cc1ccsc1CN1CCc2nc(Nc3ccccc3)ncc2C1,2%,
CN1C(=O)N(C[C@H](C(=O)NO)[C@@H](CC2CCCC2)C(=O)N2CCCCC2)C(=O)C1(C)C,-4%,
COC(=O)c1c(NC(=O)CCCOc2ccc(C)cc2)sc2c1C(C(=O)OC)CC2 (stereo unspecified),2.1µM*,CHIKV nsP2 cell=18µM*;NSP2 full ctr=?;Furin counterscr=-10%;nsP2 NS23 pep=12µM*;Papain cs=-14%;nsP2pro confirm=7.1µM*;HCV NS3 4A cs=i
Cc1ccnc(NC(=S)N2CCN(c3cccc(C(F)(F)F)c3)CC2)n1,i,
C[C@@H](O)c1ccc(-c2ccc3ncnc(NCc4cccs4)c3c2)o1,0%,
